Laboratory results reported in PubChem BioAssay AID1159580 (chemical genetic matrix, 2015).
The campaign covered roughly 5,500 compounds. About 2,000 (36%) were called active. Inconclusive results (about 18%) are left out. Rule as the data show it: active = normalized growth mostly below about 0.91 (no sharp cut-off); inconclusive = no clear call, values can overlap the other calls; inactive = mostly above about 0.92. Some of the results follow.

Assay: chemical genetic growth profiling, strain panel (AID 1159580);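 also: tested at 20 µM; growth read once vehicle control cultures reached saturation at 30 °C; 1 = growth at the plate median or of vehicle wells; lower values mean less growth of the strain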
Settings: growth OD

Measured: normalized growth

NC(=O)c1ccc([N+](=O)[O-])cc1Cl
inactive: S. cerevisiae deletion strains, locus YKL009W, strain mrt4, hits give low values 0.977 | S. cerevisiae deletion strains, locus YKL068W, hits give low values 0.977 | S. cerevisiae deletion strains, locus YKL085W, strain MDH1 (second series), hits give low values 0.98 | S. cerevisiae deletion strains, locus YKL085W, strain MDH1, hits give low values 0.98 | S. cerevisiae deletion strains, locus YKL160W, strain elf1, hits give low values 1.03 | S. cerevisiae deletion strains, locus YKL190W, strain CNB1, hits give low values 0.968 | S. cerevisiae deletion strains, locus YKR001C, strain vps1, hits give low values 0.969 | S. cerevisiae deletion strains, locus YKR026C, strain gcn3, hits give low values 0.981 | S. cerevisiae deletion strains, locus YKR091W, strain srl3, hits give low values 0.977 | S. cerevisiae deletion strains, locus YLL001W, strain dnm1, hits give low values 1 | S. cerevisiae deletion strains, locus YLL026W, hits give low values 1.01 | S. cerevisiae deletion strains, locus YLL041C, strain sdh2, hits give low values 0.982 | S. cerevisiae deletion strains, locus YLR027C, strain aat2, hits give low values 1.01 | S. cerevisiae deletion strains, locus YLR039C, strain RIC1, hits give low values 0.927 | S. cerevisiae deletion strains, locus YLR058C, strain SHM2, hits give low values 0.963 | S. cerevisiae deletion strains, locus YLR102C, strain apc9, hits give low values 0.971 | S. cerevisiae deletion strains, locus YLR113W, strain HOG1, hits give low values 0.961 | S. cerevisiae deletion strains, locus YLR221C, strain rsa3, hits give low values 0.956 | S. cerevisiae deletion strains, locus YLR258W, strain gsy2, hits give low values 0.956 | S. cerevisiae deletion strains, locus YLR262C, strain YPT6 (second series), hits give low values 0.991 | S. cerevisiae deletion strains, locus YLR262C, strain YPT6, hits give low values 0.838 | S. cerevisiae deletion strains, locus YLR268W, strain sec22, hits give low values 0.961 | S. cerevisiae deletion strains, locus YLR320W, strain mms22, hits give low values 0.965 | S. cerevisiae deletion strains, locus YLR330W, strain CHS5, hits give low values 0.98 | S. cerevisiae deletion strains, locus YLR342W, strain FKS1 (second series), hits give low values 1 | S. cerevisiae deletion strains, locus YLR342W, strain FKS1, hits give low values 1 | S. cerevisiae deletion strains, locus YLR357W, strain rsc2, hits give low values 0.965 | S. cerevisiae deletion strains, locus YLR370C, strain arc18, hits give low values 0.972 | S. cerevisiae deletion strains, locus YLR371W, strain rom2, hits give low values 0.982 | S. cerevisiae deletion strains, locus YLR384C, strain iki3, hits give low values 0.992 | S. cerevisiae deletion strains, locus YLR418C, strain cdc73, hits give low values 0.949 | S. cerevisiae deletion strains, locus YML016C, strain PPZ1, hits give low values 0.98 | S. cerevisiae deletion strains, locus YML032C, strain rad52, hits give low values 0.999 | S. cerevisiae deletion strains, locus YML120C, strain ndi1, hits give low values 1 | S. cerevisiae deletion strains, locus YML124C, strain tub3, hits give low values 0.984 | S. cerevisiae deletion strains, locus YMR058W, strain fet3, hits give low values 0.977 | S. cerevisiae deletion strains, locus YMR078C, strain ctf18, hits give low values 0.977 | S. cerevisiae deletion strains, locus YMR125W, strain sto1, hits give low values 0.973 | S. cerevisiae deletion strains, locus YMR129W, hits give low values 0.975 | S. cerevisiae deletion strains, locus YMR205C, strain PFK2, hits give low values 1.01 | S. cerevisiae deletion strains, locus YMR223W, strain ubp8, hits give low values 0.988 | S. cerevisiae deletion strains, locus YMR231W, strain pep5, hits give low values 0.98 | S. cerevisiae deletion strains, locus YMR263W, strain SAP30, hits give low values 0.968 | S. cerevisiae deletion strains, locus YMR307W, strain GAS1, hits give low values 0.891 | S. cerevisiae deletion strains, locus YNL067W, strain RPL9B, hits give low values 0.969 | S. cerevisiae deletion strains, locus YNL071W, strain lat1, hits give low values 0.974 | S. cerevisiae deletion strains, locus YNL128W, strain TEP1, hits give low values 0.972 | S. cerevisiae deletion strains, locus YNL153C, strain GIM3, hits give low values 0.964 | S. cerevisiae deletion strains, locus YNL183C, strain NPR1, hits give low values 0.895 | S. cerevisiae deletion strains, locus YNL209W, strain ssb2, hits give low values 0.964 | S. cerevisiae deletion strains, locus YNL233W, strain BNI4, hits give low values 0.982 | S. cerevisiae deletion strains, locus YNL248C, strain rpa49, hits give low values 0.931 | S. cerevisiae deletion strains, locus YNL250W, strain rad50, hits give low values 0.971 | S. cerevisiae deletion strains, locus YNL271C, strain bni1, hits give low values 0.981 | S. cerevisiae deletion strains, locus YNL298W, strain CLA4, hits give low values 0.98 | S. cerevisiae deletion strains, locus YNL307C, strain MCK1, hits give low values 0.989 | S. cerevisiae deletion strains, locus YNL322C, strain KRE1 (second series), hits give low values 0.983 | S. cerevisiae deletion strains, locus YNL322C, strain KRE1, hits give low values 0.981 | S. cerevisiae deletion strains, locus YNR049C, strain mso1, hits give low values 0.97 | S. cerevisiae deletion strains, locus YNR052C, strain pop2, hits give low values 0.978 | S. cerevisiae deletion strains, locus YOL006C, strain TOP1, hits give low values 0.886 | S. cerevisiae deletion strains, locus YOL012C, strain htz1 0.79 | S. cerevisiae deletion strains, locus YOL147C, strain pex11, hits give low values 0.98 | S. cerevisiae deletion strains, locus YOR001W, strain rrp6, hits give low values 1 | S. cerevisiae deletion strains, locus YOR061W, strain CKA2, hits give low values 0.951 | S. cerevisiae deletion strains, locus YOR069W, strain VPS5, hits give low values 0.993 | S. cerevisiae deletion strains, locus YOR070C, strain gyp1, hits give low values 0.972 | S. cerevisiae deletion strains, locus YOR080W, strain dia2, hits give low values 0.999 | S. cerevisiae deletion strains, locus YOR083W, strain WHI5, hits give low values 0.989 | S. cerevisiae deletion strains, locus YOR106W, strain vam3, hits give low values 0.987 | S. cerevisiae deletion strains, locus YOR136W, strain idh2, hits give low values 0.99 | S. cerevisiae deletion strains, locus YOR144C, strain elg1, hits give low values 0.991 | S. cerevisiae deletion strains, locus YOR184W, strain ser1, hits give low values 0.982 | S. cerevisiae deletion strains, locus YOR231W, strain MKK1, hits give low values 0.956 | S. cerevisiae deletion strains, locus YOR265W, strain rbl2, hits give low values 0.985 | S. cerevisiae deletion strains, locus YOR270C, strain vph1, hits give low values 0.929 | S. cerevisiae deletion strains, locus YOR290C, strain snf2, hits give low values 0.915 | S. cerevisiae deletion strains, locus YOR316C, strain cot1, hits give low values 0.962 | S. cerevisiae deletion strains, locus YPL051W, strain arl3, hits give low values 0.988 | S. cerevisiae deletion strains, locus YPL055C, strain LGE1, hits give low values 0.941 | S. cerevisiae deletion strains, locus YPL078C, strain atp4, hits give low values 1.02 | S. cerevisiae deletion strains, locus YPL106C, strain sse1, hits give low values 0.957 | S. cerevisiae deletion strains, locus YPL240C, strain hsp82, hits give low values 0.986 | S. cerevisiae deletion strains, locus YPL241C, strain CIN2, hits give low values 1.01 | S. cerevisiae deletion strains, locus YPL256C, strain CLN2, hits give low values 0.941 | S. cerevisiae deletion strains, locus YPR119W, strain clb2, hits give low values 0.986 | S. cerevisiae deletion strains, locus YPR141C, strain kar3, hits give low values 0.955 | S. cerevisiae deletion strains, locus YPR163C, strain tif3, hits give low values 0.989 | S. cerevisiae deletion strains, locus YPR167C, strain met16, hits give low values 0.962 | S. cerevisiae deletion strains, strain wtn01, hits give low values 0.969 | S. cerevisiae strains, strain wild type, hits give low values 0.981
